According to PubChem BioAssay AID1347416 (National Center for Advancing Translational Sciences (NCATS), 2020):
In all, about 4,100 compounds went through this assay and about 1,600 (39%) were called active. Not shown: some 25% with an inconclusive outcome. The call rests on the fitted dose curve; in most records, active means well fitted inhibition curve with a large enough effect; inconclusive means small, poorly fitted or top-dose-only effect; inactive means no such curve, though single readings can be large or run the other way. This is one part of the list.
Potency means the concentration at half of the fitted maximal effect.

Experiment: qHTS Validation assay for Inhibitors of Plasmodium falciparum Dd2 growth in vitro; further: nearly all actives have a fitted effect of over 70% in size
Conditions: P. falciparum Dd2 in RBCs, SYBR Green growth, 72 h; series mostly up to 28.7 µM
Outline: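 P. falciparum Dd2-infected red blood cells (2.5% hematocrit, 0.3% parasitemia) grown 72 h at 37 °C under 5% O2 with compounds in a titration, 29 uM to 0.5 nM final. Growth read as SYBR Green-1 fluorescence after ~16 h lysis; artesunate 300 nM as positive control.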
In the case of `CCOC(=O)c1c(N)sc2c1CCN(Cc1ccccc1)C2`, the Potency is reported as 5.31 µM (active).
For `COc1ccc(C(=O)N[C@@H]2CCC[C@@H]2C(=O)NCCCN(C)C)cn1`, the Potency was “inactive”.
For `CCN(CC)CCNC(=O)c1c(O)c2cccc3c2n(c1=O)CCC3`, the Potency was 10.6 µM (active).
For `O=c1c2cc3c(nc2ncn1Cc1ccccc1F)CCCC3`, the Potency was “inactive”.
For `O=C(Cn1cc(C(=O)c2ccncc2)c(=O)c2cc(F)ccc21)Nc1ccc(Cl)cc1`, the Potency was “inactive”.
With `O=C(CN1CCC(n2nnc3cc(F)ccc32)CC1)Nc1ccccc1N1CCOCC1` the Potency was 5.31 µM (active).
In the case of `Cc1ccc2nc(C)cc(Nc3ccc([N+](=O)[O-])cc3)c2c1`, the Potency is reported as 6.68 µM (active).
With `CC(=O)NC1CC(c2cc(NCCCOC3CCN(C)CC3)ncn2)C1` (stereo unspecified) the Potency was “inactive”.
For `CCOc1ccccc1CN1CCC2(CCN(CCC(C)C)CC2)Oc2ccccc21`, the Potency was 3.35 µM (active).
With `CC1CCCCN1S(=O)(=O)c1ccc(C(=O)Nc2ccccc2-c2nc3ccccc3[nH]2)cc1` (stereo unspecified) the Potency was 7.5 µM (active).
In the case of `CCOc1ccccc1C(=O)N1CCN(C2CCN(C)C2=O)CC1` (stereo unspecified), the Potency is reported as “inactive”.
For `Cc1nn2c(c1-c1ccccc1C(C)C)N(CCC(C)C)CCC2`, the Potency was 2.17 µM (active).
For `CCCCCCC(O)(c1ccc(OC)cc1)C(CN1CCOCC1)c1ccccc1` (stereo unspecified), the Potency was 4.22 µM (active).
For `COc1ccc(CN2CCCn3nc(C)c(-c4ccccc4Oc4ccccc4)c32)cc1O`, the Potency was 9.44 µM (active).
In the case of `Cc1cccc(C)c1NC(=O)CN1C(=O)NC(c2ccccc2Cl)C2=C1COC2=O` (stereo unspecified), the Potency is reported as “inactive”.
For `Oc1ccc(Cl)cc1-c1cc(C(F)(F)C(F)F)nc(-c2ccccc2)n1`, the Potency was 0.842 µM (active).
In the case of `CC1CCN(c2nc3ccc(C(=O)O)cc3s2)CC1`, the Potency is reported as “inactive”.
For `COc1ccc(-n2nc(C3CCCN(C(=O)Nc4ccccc4)C3)[nH]c2=O)cc1` (stereo unspecified), the Potency was “inactive”.
In the case of `COc1ccc(NC(=O)c2ccc3c(c2)NC(C)(COCC2CC2)CO3)cn1` (stereo unspecified), the Potency is reported as “inactive”.
In the case of `CCOc1cc(NC(=S)NC)c(OCC)cc1NC(=O)c1ccco1`, the Potency is reported as “inactive”.
For `COc1ccc(-n2nc(C(=O)NCC(=O)N3CCN(c4ccccc4OC)CC3)c3ccccc3c2=O)cc1OC`, the Potency was 6.68 µM (active).
For `CCCS(=O)(=O)NCCc1ncc(C)n1C(C)C`, the Potency was “inactive”.
With `Cc1noc(-c2cn(C3CCN(C(=O)c4ccc(C)s4)C3)nn2)n1` (stereo unspecified) the Potency was “inactive”.
With `COc1ccc(C(=O)Nc2cccc(-c3nnc4n3CCCC4)c2)cc1F` the Potency was “inactive”.
With `COc1ccccc1-c1ccc(CN2CCCC(c3nc4ccc(F)cc4c(=O)[nH]3)C2)cc1` (stereo unspecified) the Potency was 8.41 µM (active).
For `O=C(NCc1ccccn1)C1c2ccccc2C(=O)N(C2CCCC2)C12CCCCC2` (stereo unspecified), the Potency was “inactive”.
With `CC(C)c1ccc(-c2noc(SCC(=O)N(C)c3ccc(F)cc3)n2)cc1` the Potency was 0.944 µM (active).
In the case of `COC(=O)c1[nH]c2cccc(Cl)c2c1NC(=O)CN1CCCCC1C` (stereo unspecified), the Potency is reported as “inactive”.
In the case of `COC(=O)c1ccc2nc(C)cc(Nc3ccc(O)cc3)c2c1`, the Potency is reported as 9.44 µM (active).
For `COc1cccc(-c2cc(C(=O)NCC34CCC=C3N(C)C(=O)CC4)[nH]n2)c1` (stereo unspecified), the Potency was “inactive”.
In the case of `COc1cc(NC(=O)Cn2c(N(C)Cc3ccccc3)nc(C)cc2=O)cc(OC)c1`, the Potency is reported as “inactive”.
With `O=C(c1ccsc1)N1CCN(c2nnc3ccc(C(F)(F)F)cn23)CC1` the Potency was “inactive”.
For `COc1ccc(CN2C(=O)COC[C@@H]2[C@H](O)c2ccc(NC(=O)c3ccc(C(C)(C)C)cc3)cc2)cc1`, the Potency was 2.11 µM (active).
With `CCN1CCN(c2cc(C)c3cc(NC(=O)/C=C/c4ccc(OCCC(C)C)cc4)ccc3n2)CC1` the Potency was 2.11 µM (active).
For `Cc1cc(N)c2cc(NC(=O)/C=C/c3ccccc3Cl)ccc2n1`, the Potency was 1.88 µM (active).
In the case of `O=C(NCc1nc2ccccc2[nH]1)C1=C[C@@H](c2ccccc2)C[C@@H](OCCCCO)O1`, the Potency is reported as “inactive”.
With `CC(C)C[C@@]12C(=O)N(c3cccc(Br)c3)C(=O)N1[C@H](c1ccc(F)cc1)[C@@H]1C(=O)N(C3CCCCC3)C(=O)[C@@H]12` the Potency was 7.5 µM (active).
In the case of `Cc1cc(OCCn2cc(C(=O)c3ccco3)c3ccccc32)ccc1Cl`, the Potency is reported as 5.31 µM (active).
With `CCOC(=O)c1ccc2c(c1)N(CC(=O)N(C)c1ccccc1)C(=O)c1ccccc1S2` the Potency was 10.6 µM (active).
In the case of `Oc1cc(Nc2ccccc2)cc2cccnc12`, the Potency is reported as 6.68 µM (active).
For `COc1ccc(Nc2cc(C)nc3ncnn23)cc1Cl`, the Potency was “inactive”.
In the case of `CN(C)c1cc(=O)c2ccnc(-c3ccccc3F)c2o1`, the Potency is reported as “inactive”.
With `N#Cc1cc(C#N)c(N2CCN(c3cccc(Cl)n3)CC2)nc1N` the Potency was 3.35 µM (active).
With `COc1ccc(CN2C(=O)C(NC(=O)c3ccccc3C)(C(F)(F)F)N=C2c2ccccc2)cc1` (stereo unspecified) the Potency was “inactive”.
For `CC1CCN(C(=O)CSc2nnc3c(n2)[nH]c2ccc(F)cc23)CC1`, the Potency was “inactive”.
In the case of `N=c1n(N)c2ccccc2n1CC(=O)c1ccc(Br)cc1`, the Potency is reported as “inactive”.
With `Cc1ccc(C)c(NC(=O)CN(C)C(=O)c2cc3ccccc3o2)c1` the Potency was 13.3 µM (active).
For `COc1cccc(NC(=O)CCc2c(C)nc3c4cccnc4nn3c2C)c1`, the Potency was “inactive”.
With `Cn1c2c(c(=O)n(C)c1=O)C(c1cc(Br)ccc1F)CC(=O)N2` (stereo unspecified) the Potency was “inactive”.
With `COc1ccccc1N1CCN(CCCNC(=O)c2cnn(-c3ccccc3Cl)c2C2CCN(C(=O)OC(C)(C)C)CC2)CC1` the Potency was 2.37 µM (active).
In the case of `Cc1ccc(-c2cc3c(=O)n(CCNC(=O)c4cc(F)ccc4F)ccn3n2)c(C)c1`, the Potency is reported as “inactive”.
With `COc1ccc(N2CCN(Cc3cc4c(cc3O)CCC4)CC2)cc1` the Potency was 16.8 µM (active).
In the case of `CCSc1nc(CC(=O)NCc2ccc(S(N)(=O)=O)cc2)cs1`, the Potency is reported as “inactive”.
With `Cc1ccc2oc(=O)n(CCOc3ccccc3C)c2c1` the Potency was 4.73 µM (active).
In the case of `CCCCCCCNC(=O)C1(CC2CC(c3ccc(Cl)cc3)=NO2)CCN(C(=O)c2cc(OCC)c(OCC)c(OCC)c2)CC1` (stereo unspecified), the Potency is reported as 3.35 µM (active).
In the case of `CC(C)C[C@@H](NC(=O)[C@@H](O)[C@H](N)Cc1ccccc1)C(=O)O`, the Potency is reported as 2.99 µM (active).
In the case of `Cc1cc(Nc2cccc(C(F)(F)F)c2)nc2ccc(NC(=O)c3cncc(Br)c3)cc12`, the Potency is reported as 2.37 µM (active).
In the case of `Cc1ccc(C(=O)NCCc2noc(C3CC3)n2)cc1C`, the Potency is reported as “inactive”.
In the case of `CC(C)(C)NC(=S)Nc1ccc(Nc2ccccc2)cc1`, the Potency is reported as “inactive”.
In the case of `Cc1ccc(-c2cc(C(F)F)n3ncc(C(=O)Nc4ccc(S(=O)(=O)Nc5ccccc5C)cc4)c3n2)cc1`, the Potency is reported as “inactive”.
In the case of `Cc1nn(-c2ccccc2)nc1-c1nnc(-c2ccc(C(F)(F)F)cc2)o1`, the Potency is reported as “inactive”.
In the case of `Cc1nn2c(c1-c1ccccc1Oc1ccccc1)N(Cc1ccccc1O)CCC2`, the Potency is reported as 4.85 µM (active).
In the case of `O=C(Cc1ccccc1)NCC1CN(Cc2cccc(Cl)c2)CC12CN(c1ccccc1)C2` (stereo unspecified), the Potency is reported as “inactive”.
With `CCCn1c(=N)c(C(=O)NCc2ccc3c(c2)OCO3)cc2c(=O)n3cccc(C)c3nc21` the Potency was 10.6 µM (active).
With `COc1cc(O)c(C(CCN2CCN(c3ccccc3)CC2)c2ccc3c(c2)OCO3)c(OC)c1` (stereo unspecified) the Potency was 0.842 µM (active).
For `CC(=O)C1=C(c2ccc(Cl)c(Cl)c2)N(C(C)=O)n2cnnc2S1`, the Potency was 3.76 µM (active).
With `Cc1ccc(-c2cn3cccnc3n2)cc1NC(=O)Cc1ccccc1` the Potency was “inactive”.
With `CNC(=O)[C@@H]1CN(Cc2ccc(C#N)cc2)C[C@H]1COC` the Potency was “inactive”.
In the case of `O=C(c1cc(NC(=O)C23CC4CC(CC(C4)C2)C3)cc(NC(=O)C23CC4CC(CC(C4)C2)C3)c1)N1CCCCC1`, the Potency is reported as 5.96 µM (active).
With `O=C1NCN(c2ccccc2)C12CCN(CCCC(c1ccc(F)cc1)c1ccc(F)cc1)CC2` the Potency was 5.31 µM (active).
For `O=C(NCc1ccc(F)cc1)C1(CCO)CC12CCOCC2` (stereo unspecified), the Potency was “inactive”.
In the case of `CCOC(=O)C1=C(c2ccccc2)N=c2s/c(=C\c3cc(OC)c(OC)c(OC)c3)c(=O)n2C1c1cccs1` (stereo unspecified), the Potency is reported as 5.96 µM (active).
In the case of `Cc1ccc(NC(=O)c2cc(C(=O)c3cc(Cl)ccc3O)cn(-c3ccc(C)cc3)c2=O)cc1`, the Potency is reported as 0.422 µM (active).
In the case of `O=C(Nc1ccc(Cl)cc1)N1CCn2c(nn(-c3ccc([N+](=O)[O-])cc3)c2=O)C1`, the Potency is reported as “inactive”.
In the case of `CCc1cccc(OC2CN(C(=O)C3CCCN(CC(N)=O)C3)C2)c1` (stereo unspecified), the Potency is reported as “inactive”.
For `CC(C)OCc1cc(CN2CCN(c3cccc(C(F)(F)F)c3)CC2)c(O)c2ncccc12`, the Potency was 6.68 µM (active).
With `COC(=O)c1ccc(NC(=O)CSc2nc3cc4ccccc4cc3[nH]2)cc1` the Potency was “inactive”.
In the case of `CC(C)=NOC(=O)c1c(C)noc1-c1snnc1C`, the Potency is reported as 6.68 µM (active).
For `CCc1nc2c(c(-c3ccc(Cl)cc3)n1)CCN(CC1CCCCC1)CC2`, the Potency was “inactive”.
In the case of `O=C(CCC1CCN(S(=O)(=O)c2ccccc2)CC1)NCc1ccc(F)cc1`, the Potency is reported as “inactive”.
For `CC1(CCCCc2ccccc2)COc2ccc(C(=O)NC3CCC(O)CC3)cc2N1` (stereo unspecified), the Potency was “inactive”.
In the case of `CCOC(=O)c1c(NC(=O)/C=C/c2ccc(OCC)cc2)sc2c1CCC2`, the Potency is reported as “inactive”.
In the case of `CCc1cccc(NC(=O)c2ccc3c(c2)N(C)C2CCCCN2C3=O)c1` (stereo unspecified), the Potency is reported as “inactive”.
For `CC(C)Cn1c(-c2ccco2)nc2c(c(=O)c3ccccc3n2C)c1=O`, the Potency was 9.44 µM (active).
For `c1cc(-c2noc([C@@H]3Cc4nc[nH]c4CN3CC3CCCCC3)n2)ccn1`, the Potency was 21.7 µM (active).
For `CC1CCc2cc(F)ccc2N1C(=O)CSc1nnc2c(n1)[nH]c1ccccc12` (stereo unspecified), the Potency was 7.5 µM (active).
In the case of `O=C(C1CCCCC1)N1CCN(C2CCN(Cc3cccnc3)C2=O)CC1` (stereo unspecified), the Potency is reported as “inactive”.
For `CN(CCNC(=O)c1cc2c(-c3ccccc3F)nn(C)c2s1)C1CCCCC1`, the Potency was 5.96 µM (active).
With `CCN(CC)C(=O)[C@@H](C)C1CC[C@@]2(C)CC[C@H](NC(=O)COc3ccccc3)[C@@H](C)[C@@H]2[C@H]1O` (stereo partly specified) the Potency was “inactive”.
In the case of `COc1cc(O)c(C(CCN2CCCC(C)C2)c2cc(OC)c(OC)c(OC)c2)c(OC)c1` (stereo unspecified), the Potency is reported as 1.88 µM (active).
With `COc1ccc(-n2nc(C3CCN(Cc4ccncc4)CC3)[nH]c2=O)cc1` the Potency was “inactive”.
For `COc1cc(C2Nc3ccc4ccccc4c3C3=C2C(=O)CC(C)(C)C3)ccc1OC(C)C(=O)O` (stereo unspecified), the Potency was 6.68 µM (active).
With `CCOC(=O)C1(Cc2ccccc2Cl)CCNCC1` the Potency was 2.66 µM (active).
For `Cc1cccc(NC(=O)Cn2cnc(S(=O)(=O)N3CCCC3)c2)c1C`, the Potency was “inactive”.
With `O=S(=O)(c1ccc(Cl)cc1)N1CCN(Cc2ccc(O)c3ncccc23)CC1` the Potency was 13.3 µM (active).
With `COC1CCOC2(CCN(C(=O)CCn3nc(C)cc3C)CC2)C1` (stereo unspecified) the Potency was “inactive”.
For `O=c1n(-c2ccc(Cl)cc2)nc2n1CCN(Cc1cccc3ccccc13)C2`, the Potency was “inactive”.
For `Cc1ccccc1-n1c(=O)/c(=C\c2ccco2)s/c1=C(/C#N)C(=O)Nc1ccccc1`, the Potency was 5.31 µM (active).
With `O=C(Nc1ccncc1)c1cc(-c2cccc(Br)c2)nc2ccccc12` the Potency was 13.3 µM (active).
For `COc1ccc(-n2cc(CNCCCn3ccnc3)c(-c3ccccc3Cl)n2)cc1`, the Potency was 3.35 µM (active).
For `O=C(Nc1ccc(F)cc1)N1CCOc2ccc(CN3CCc4ccccc4C3)cc2C1`, the Potency was 8.41 µM (active).
